The values that follow come from the antibiotic and cytotoxicity screens of Wong et al. (2023).

In all, about 39,000 compounds went through this assay and about 3,300 (8.5%) were called active. Shown is part of a subset that was picked to be rich in actives.

For the test, the system named is HepG2. As to the kind of experiment: cytotoxicity call (relative viability < 0.9). To be noted: 10 µM.
Take `C[C@H](CO)N1C[C@H](C)[C@H](CN(C)S(C)(=O)=O)Oc2ncc(C#Cc3cccnc3)cc2C1=O`: the cytotoxicity call was “inactive”. Under `C[C@@H]1CCCCO[C@H](CN(C)S(=O)(=O)c2ccccc2)[C@H](C)CN([C@@H](C)CO)C(=O)c2cc(NC(=O)c3ccccc3)ccc2O1` stands “inactive”. Under `Cc1noc(C)c1NC(=O)N(C)C[C@@H]1OCCCC[C@@H](C)Oc2ccc(NC(=O)NC3CCCCC3)cc2C(=O)N([C@H](C)CO)C[C@H]1C` stands “inactive”. For `O=C(C[C@@H]1C[C@@H]2c3cc(NC(=O)NC4CCCC4)ccc3O[C@@H]2[C@H](CO)O1)NCc1ccc(Oc2ccccc2)cc1` the value was “inactive”; for `Cc1ccc(S(=O)(=O)N[C@H]2CC[C@H](CC(=O)N3CCC(Cc4ccccc4)CC3)O[C@@H]2CO)cc1`, “inactive”. Regarding `C[C@@H]1CCCCO[C@@H](CN(C)C(=O)Nc2ccccc2)[C@@H](C)CN([C@@H](C)CO)C(=O)c2cc(NC(=O)Nc3ccccc3)ccc2O1`, the cytotoxicity call was “inactive”.

Consider `COc1ccc(S(=O)(=O)N2C[C@@H](O)COC[C@H]3O[C@H](CC(=O)NCc4ccc(Cl)c(Cl)c4)CC[C@@H]32)cc1`, for which the cytotoxicity call was “inactive”. Regarding `COc1ccc(NC(=O)Nc2ccc3c(c2)C(=O)N([C@@H](C)CO)C[C@H](C)[C@H](CN(C)C(=O)NC2CCCCC2)OCCCC[C@H](C)O3)cc1`, the cytotoxicity call was “inactive”. For the compound `Cc1ccc(S(=O)(=O)N(C)C[C@H]2OCCCC[C@H](C)Oc3ccc(NC(=O)c4ccccc4)cc3C(=O)N([C@@H](C)CO)C[C@H]2C)cc1`, the cytotoxicity call was “inactive”. Consider `C[C@@H]1CCCCO[C@H](CN(C)C(=O)Nc2ccc(C(F)(F)F)cc2)[C@@H](C)CN([C@H](C)CO)C(=O)c2cc(NC(=O)c3ccncc3)ccc2O1`, for which the cytotoxicity call was “inactive”. Turning to `C[C@H](CO)N1C[C@H](C)[C@H](CN(C)Cc2ccc(Oc3ccccc3)cc2)Oc2ccc(NC(=O)NC3CCCCC3)cc2C1=O`, the cytotoxicity call was “inactive”. Under `C[C@@H]1CN([C@H](C)CO)C(=O)c2cccc(NC(=O)Nc3ccc(F)cc3)c2O[C@H]1CN(C)Cc1ccc(C(=O)Nc2ccccc2N)cc1` stands “inactive”.

With `O=C(CCCCCCC(=O)Nc1ccc(C(=O)NCCOCCOCCNC(=O)c2ccc(NC(=O)CCCCCCC(=O)NO)cc2)cc1)NO`, the cytotoxicity call is “inactive”.

Take `COc1ccsc1C(N)=O`: the cytotoxicity call is “inactive”. Consider `C[C@H]1CN([C@@H](C)CO)C(=O)c2cc(NC(=O)NC3CCCCC3)ccc2O[C@H]1CN(C)C(=O)Nc1ccc(C(F)(F)F)cc1`, for which the cytotoxicity call is “inactive”. On to `C[C@H]1CN([C@@H](C)CO)C(=O)c2cccc(NC(=O)C3CC3)c2O[C@H]1CN(C)S(=O)(=O)c1ccc(F)cc1`, for which the cytotoxicity call was “inactive”. Under `Cc1nnc(SCC2=C(C(=O)O)N3C(=O)[C@@H](N)[C@H]3SC2)s1` stands “inactive”; under `C[C@H](CO)N1C[C@H](C)[C@H](CN(C)C(=O)NC2CCCCC2)OCCCC[C@H](C)Oc2ccc(NS(=O)(=O)c3ccccc3)cc2C1=O`, “active”; under `C[C@@H]1CCCCO[C@@H](CN(C)C(=O)Nc2ccc(C(F)(F)F)cc2)[C@@H](C)CN([C@H](C)CO)C(=O)c2cc(NS(=O)(=O)c3ccccc3)ccc2O1`, “active”. Under `COc1ccc(S(=O)(=O)Nc2cccc3c2O[C@H](CN(C)C(=O)Nc2cccc4ccccc24)[C@H](C)CN([C@@H](C)CO)C3=O)cc1` stands “inactive”.

For `C[C@@H]1CN([C@@H](C)CO)C(=O)c2cc(NC(=O)NC3CCCCC3)ccc2O[C@H]1CN(C)Cc1ccc(Cl)c(Cl)c1`, the cytotoxicity call was “inactive”. For `COc1cc2ccc(=O)oc2c(O[C@H]2O[C@@H](CO)[C@@H](O)[C@@H](O)[C@@H]2O)c1O` the value was “inactive”; for `C[C@@H]1CCCCO[C@@H](CN(C)C(=O)CCC(F)(F)F)[C@H](C)CN([C@H](C)CO)C(=O)c2cc(NC(=O)NC3CCCCC3)ccc2O1`, “inactive”. Under `C[C@@H]1CN([C@@H](C)CO)C(=O)Cc2cc(NC(=O)Nc3ccc(C(F)(F)F)cc3)ccc2O[C@@H]1CN(C)C(=O)Nc1ccccc1` stands “active”; under `COc1ccccc1C#Cc1ccc2c(c1)O[C@H](CN(C)Cc1cccnc1)[C@H](C)CN([C@@H](C)CO)S2(=O)=O`, “inactive”. Under `CC(C)NC(=O)N(C)C[C@H]1Oc2ccc(NC(=O)CCC(F)(F)F)cc2C(=O)N([C@@H](C)CO)C[C@H]1C` stands “inactive”; under `OCCC12CC3CC(CC(C3)C1)C2`, “inactive”. `COc1cccc(S(=O)(=O)N2C[C@H](O)COC[C@@H]3O[C@H](CC(=O)N4CCN(c5ccccc5)CC4)CC[C@H]32)c1`: the cytotoxicity call was “inactive”. In the case of `CO[C@@H]1CN(C)C(=O)c2ccc(NS(C)(=O)=O)cc2OC[C@@H](C)N(C(=O)C2CCCCC2)C[C@H]1C`, the cytotoxicity call was “inactive”. Under `C[C@@H]1CN([C@@H](C)CO)C(=O)c2cc(-c3cncnc3)cnc2O[C@@H]1CN(C)C(=O)CN1CCOCC1` stands “inactive”; under `C[C@@H]1CN([C@H](C)CO)C(=O)c2cc(NC(=O)Nc3cccc4ccccc34)ccc2O[C@@H](C)CCCCO[C@H]1CN(C)Cc1ccc(Cl)c(Cl)c1`, “inactive”; under `C[C@H]1CN([C@@H](C)CO)C(=O)Cc2cc(NS(=O)(=O)c3ccc(Cl)cc3)ccc2O[C@H]1CN(C)C(=O)Nc1cccc2ccccc12`, “inactive”. For `C[C@H](CO)N1C[C@H](C)[C@H](CN(C)Cc2ccc(C(F)(F)F)cc2)OCCCC[C@H](C)Oc2ccc(N(C)C)cc2C1=O` the value was “inactive”. With `Cc1ccc(S(=O)(=O)Nc2ccc3c(c2)C(=O)N([C@@H](C)CO)C[C@H](C)[C@@H](CN(C)Cc2ccc(C(F)(F)F)cc2)OCCCC[C@@H](C)O3)cc1`, the cytotoxicity call was “active”.

As for `COc1ccc(CN(C)C[C@H]2OCCCC[C@H](C)Oc3ccc(NC(=O)Nc4cccc5ccccc45)cc3C(=O)N([C@H](C)CO)C[C@@H]2C)cc1`, the cytotoxicity call is “inactive”. Under `C[C@H](CO)N1C[C@H](C)[C@@H](CN(C)Cc2ccc3c(c2)OCO3)OCc2ccccc2-c2c(n(C)c3ccccc23)C1=O` stands “inactive”; under `C[C@@H]1CCCCO[C@@H](CN(C)C(=O)Nc2ccc(C(F)(F)F)cc2)[C@@H](C)CN([C@H](C)CO)C(=O)c2cc(NC(=O)c3ccncc3)ccc2O1`, “inactive”; under `CCc1cccc(C)c1NC(C)=O`, “inactive”. As for `O=C(C[C@@H]1CC[C@H]2[C@@H](COC[C@H](O)CN2C(=O)Nc2ccc(Cl)cc2)O1)NCCc1ccncc1`, the cytotoxicity call was “inactive”. For `CCCCCCCCCCCCCCCCCCCC(=O)N[C@H]1CC[C@@]2(C)[C@@H](C1)C[C@@H](O)[C@@H]1[C@@H]2C[C@H](O)[C@]2(C)[C@@H]([C@H](C)CCC(=O)O)CC[C@@H]12`, the cytotoxicity call is “inactive”. For `O=C(N[C@@H](c1ccccc1)c1ccc2ccccc2n1)C1CCN(Cc2ccc(Oc3ccccc3)cc2)CC1` the value was “inactive”; for `CC(C)CC(=O)Nc1cncc(-c2ccc3[nH]nc(-c4nc5cncc(-c6cccc(F)c6)c5[nH]4)c3c2)c1`, “active”; for `c1ccc(-c2cc(-c3nc4ccccc4[nH]3)c3ccccc3n2)cc1`, “inactive”. Consider `CCCC#Cc1cnc2c(c1)C(=O)N([C@H](C)CO)C[C@H](C)[C@@H](CN(C)S(=O)(=O)c1cn(C)cn1)O2`, for which the cytotoxicity call is “inactive”.

On to `Nc1ccccc1S(N)(=O)=O`, for which the cytotoxicity call is “inactive”. Under `CCOC(=O)c1c(CN2CCN(Cc3ccccc3)CC2)n(-c2ccccc2)c2cc(Br)c(OC)cc12` stands “inactive”. For `COc1ccc(NC(=O)N(C)C[C@H]2Oc3c(NC(=O)C4CCOCC4)cccc3C(=O)N([C@@H](C)CO)C[C@H]2C)cc1` the value was “inactive”; for `C[C@H]1CC/C=C\[C@H]2O[C@@]34C=CCN(Cn5nnc6ccccc65)C(=O)[C@H]3N(CCCO)C(=O)[C@@H]4[C@@H]2C(=O)O1`, “inactive”; for `COc1ccc(NC(=O)Nc2ccc3c(c2)C(=O)N([C@@H](C)CO)C[C@@H](C)[C@H](CN(C)Cc2ccc(C(F)(F)F)cc2)O3)cc1`, “inactive”. Under `C[C@H]1CN([C@@H](C)CO)C(=O)Cc2cc(NC(=O)CCCN(C)C)ccc2O[C@H]1CN(C)Cc1ccc(Oc2ccccc2)cc1` stands “inactive”. Take `CN(C)CCOC(C)(c1ccccc1)c1ccccn1.O=C(O)CCC(=O)O` (stereo not drawn): the cytotoxicity call is “inactive”. On to `COc1ccc2c3c([nH]c2c1)[C@H](CO)N(C[C@]13CN(CC2CCCCC2)C1)C(=O)Nc1cccc(c1)F`, for which the cytotoxicity call is “active”. For `NC(=O)C1CCN(C(=O)c2ccc(NC3=N[C@H]4CS(=O)(=O)C[C@@H]4S3)cc2)CC1` the value was “inactive”. Under `O=C(CCCN1CCC(O)(c2ccc(Br)cc2)CC1)c1ccc(F)cc1` stands “active”.

Regarding `CCCCS(=N)(=O)CC[C@@H](N)C(=O)O` (stereo partly drawn), the cytotoxicity call is “inactive”. With `COc1c(C)c2c(c(O)c1CC=C(C)CCC(=O)O)C(=O)OC2`, the cytotoxicity call was “active”. For `Cc1ccc(S(=O)(=O)Nc2ccc3c(c2)CC(=O)N([C@H](C)CO)C[C@@H](C)[C@@H](CN(C)Cc2ccncc2)O3)cc1` the value was “active”. Under `COc1ccc(CN(C)C[C@@H]2Oc3ccc(NC(=O)Nc4ccc(C(F)(F)F)cc4)cc3C(=O)N([C@H](C)CO)C[C@H]2C)cc1` stands “active”. Regarding `C[C@@H]1CN([C@H](C)CO)C(=O)c2cccc(NC(=O)NC3CCCCC3)c2O[C@@H]1CN(C)Cc1ccc(Oc2ccccc2)cc1`, the cytotoxicity call was “inactive”. Under `C[C@H](CO)N1C[C@H](C)[C@@H](CN(C)Cc2ccc(C(F)(F)F)cc2)OCCCC[C@H](C)Oc2ccc(NC(=O)Nc3cccc4ccccc34)cc2C1=O` stands “active”; under `Cc1noc(C)c1S(=O)(=O)N(C)C[C@H]1Oc2ccc(NS(C)(=O)=O)cc2CC(=O)N([C@@H](C)CO)C[C@@H]1C`, “inactive”. Under `COc1cccc(C(=O)c2ccccc2)c1` stands “inactive”; under `C[C@H](CO)N1C[C@H](C)[C@H](CN(C)Cc2ccc(C(F)(F)F)cc2)Oc2ccc(NC(=O)Nc3ccc4c(c3)OCO4)cc2C1=O`, “inactive”.
